Consider 110 compounds from PubChem BioAssay AID1209 (Sanford-Burnham Center for Chemical Genomics, 2008).

The structures appear in SMILES notation. Screen size: about 190,000 compounds; about 810 (0.43%) were called active. The full list was thinned out, with actives kept by preference. A number with no mark means an inactive call. No stated cut-off is given here; in the data, active means inhibition above about 50%; inactive means the rest.

The target of this assay is Mannose-6-phosphate isomerase (Homo sapiens) (UniProt P34949). In words: MPI enzyme activity inhibition – biochemical, fluorescence intensity, coupled assay, primary screen (AID 1209).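 Further: plate controls were DMSO vehicle for no effect and wells lacking substrate for full effect.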 Particulars: purified PMI enzyme, at 20 µM, hits give high values.
Chain of Mannose-6-phosphate isomerase (Homo sapiens) (P34949 whole entry, looked up): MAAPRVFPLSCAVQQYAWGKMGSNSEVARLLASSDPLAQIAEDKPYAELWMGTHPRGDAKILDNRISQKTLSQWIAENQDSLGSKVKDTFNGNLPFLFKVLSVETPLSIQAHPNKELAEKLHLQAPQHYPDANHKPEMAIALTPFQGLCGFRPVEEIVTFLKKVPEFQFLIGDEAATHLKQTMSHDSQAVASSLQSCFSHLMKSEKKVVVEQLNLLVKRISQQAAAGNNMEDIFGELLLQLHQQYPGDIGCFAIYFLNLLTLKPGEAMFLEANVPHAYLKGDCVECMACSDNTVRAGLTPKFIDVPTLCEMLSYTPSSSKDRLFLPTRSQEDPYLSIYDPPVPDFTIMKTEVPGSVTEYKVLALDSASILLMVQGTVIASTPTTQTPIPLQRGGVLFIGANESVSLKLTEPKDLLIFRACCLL
As a reminder, the inhibition is the drop in the measured response relative to a control, in per cent. Consider `COc1ccc(N2CCN(C(=O)c3cccn4c(=O)c5ccccc5nc34)CC2)cc1`, for which the inhibition is -5.8%. With `COc1ccc(CC(=O)N2CCN(C(=O)Cc3ccc(OC)cc3)CC2)cc1` the figure was 7.3%. Regarding `COc1ccccc1N1CCN(C(=O)c2ccc(CSc3ccccc3)cc2)CC1`, the inhibition is -1.4%. With `Cc1csc(NC(=O)C2CCCN(S(=O)(=O)c3ccc4c(c3)oc(=O)n4C)C2)n1` (stereo not given) the figure was 13.4%; with `Cc1ccc(NC(=O)NC(=O)N(C(C)C)S(C)(=O)=O)nc1`, -7.9%. With `COc1ccnc(Oc2ccc(Cl)cc2)c1C#N` the figure was -5.9%.

Consider `O=[N+]([O-])c1c(NCCCO)cc(SCc2ccco2)c2nonc12`, for which the inhibition is 20.8%. With `CCN(CC(=O)NCCc1ccc(S(N)(=O)=O)cc1)Cc1nc2cc(OC)c(OC)cc2c(=O)[nH]1` the figure was -4.3%. For the compound `COC(=O)c1ccc(-n2c(C)cc(C(=O)COC(=O)CC3Sc4ccccc4NC3=O)c2C)cc1` (stereo not given), the inhibition was 3.1%. For the compound `O=C(OCc1nnc(-c2ccccc2)o1)c1cc(F)c(F)cc1Cl`, the inhibition was 2.5%. In the case of `COc1ccc(NC(=S)Nc2cccc(S(=O)(=O)N3CCCCC3)c2)cc1`, the inhibition was 1.3%. With `O=C(NNC(=O)C(c1ccccc1)c1ccccc1)c1ccccn1` the figure was 10.3%. With `O=[n+]1c2c(n([O-])c3cc(F)ccc31)CCCC2` the figure was 5.7%. Take `Nc1cnc(Br)cc1Br`: the inhibition was -8.6%. `Cc1ccc(CNC(=O)Cc2csc(Nc3nc(=S)[nH]c4ccccc34)n2)cc1`: the inhibition is -1.8%.

On to `Cc1ccn2c(=O)cc(C)nc2c1`, for which the inhibition was 4.8%. With `OC(COCC1COc2ccccc2O1)CN1CCN(c2ccccc2)CC1` (stereo not given), the inhibition is 1.8%.

In the case of `Cc1cc(C)c(S(=O)(=O)/N=C2/C=C(Sc3ncn[nH]3)C(=O)c3ccccc32)cc1C`, the inhibition was 98.1% (active). With `Cc1cccc(OCC(=O)N/N=C\c2cn(C)c3ccccc23)c1` the figure was 5.4%; with `C/C(O)=c1/ccc2cccc3nc(C)nc1c23`, 42.6%; with `O=C(Nc1cccc(S(=O)(=O)N2CCCC2)c1)c1ccc2ccccc2n1`, 10%. For `CC(C)OC(=O)c1cccc(C(=O)Oc2ccccc2)n1`, the inhibition is -3.1%.

For `NS(=O)(=O)c1ccc(NC(=O)C2(c3ccccc3)CCCC2)cc1`, the inhibition is 1.9%. With `CCCCCNC(=O)c1ccc2c(=O)[nH]c3c(C(=O)NCC4CCCO4)sc(=S)n3c2c1` (stereo not given) the figure was 10.4%. Consider `c1ccc(Nc2cccc(Nc3ccccc3)c2)cc1`, for which the inhibition is 21%. Turning to `O=c1cnnc(Nc2cccc(C(F)(F)F)c2)[nH]1`, the inhibition was -10.6%.

On to `O=C(Cc1cnn(-c2ccccc2)c1)c1ccc(O)c(O)c1O`, for which the inhibition was 70.8% (active). With `CCN1CCN(C(=O)C(C)Nc2cc(Cl)c(OC)cc2OC)CC1` (stereo not given) the figure was 26.6%; with `O=c1[nH]c(=S)[nH]c2sccc12`, -13.4%; with `CC(C)c1nnc(NC(=O)CSc2ncn[nH]2)s1`, 10.7%. With `NC(=O)CSC1=Nc2ccccc2C2=NC(c3ccccc3)C(=O)N12` (stereo not given) the figure was -8.5%; with `Oc1ccc2ccccc2c1C=Nc1ccc(Cl)cn1`, 56.1% (active). Take `Cc1cc(/C=C(\C#N)C(N)=O)c(C)n1-c1ccc(N2CCOCC2)c([N+](=O)[O-])c1`: the inhibition is 3.6%. With `O=C(NCC1CCCO1)c1ccccc1` (stereo not given) the figure was 11.6%.

On to `NC(=O)c1ccc(C(=O)c2ccc([N+](=O)[O-])cc2)cc1`, for which the inhibition was -7.1%.

For the compound `CC1Cc2ccccc2N1C(=O)CSc1nnc(-c2ccc(S(=O)(=O)N3CCCC3)cc2)n1C` (stereo not given), the inhibition was 60.6% (active). As for `c1ccc(-c2ccccc2-n2cnnn2)cc1`, the figure is -7.6%; as for `N#Cc1ccc(OCC(=O)NCCc2ccc(S(N)(=O)=O)cc2)cc1`, -7%. As for `Cc1nnc(N/N=C\c2ccc(-c3ccccc3[N+](=O)[O-])o2)n1N`, the figure is 57.8% (active). Take `O=C(c1ccc(OCC2CCCO2)cc1)N1CCc2ccccc2C1` (stereo not given): the inhibition was 2.4%. For `COC(=O)c1cc(=O)nc2sc(-c3ccccc3)nn12`, the inhibition is -2.3%.

For the compound `CSC1=N/C(=C\c2ccc(C)s2)C(=O)S1`, the inhibition is 7%. With `O=c1/c(=C/c2ccccn2)sc2nc3ccccc3n12` the figure was -21.7%; with `COC(=O)[C@@]1(Cc2ccc(OC)cc2)[C@H]2c3cc(C(=O)N4CCCC4)n(Cc4ccc(C)o4)c3C[C@H]2CN1C(=O)c1ccccc1`, 9.2%. On to `Cc1occc(=O)c1O`, for which the inhibition was -5.2%.

Take `CC(=O)Nc1cc(OC(C)=O)c2nonc2c1OC(C)=O`: the inhibition is 83.9% (active). As to `CCc1ccc(OCC(=O)NC(C)(C)C)cc1`, the inhibition is 2.4%. Regarding `CC1(C)CC(N2CCCCC2)=CC(=[N+]2CCCCC2)C1`, the inhibition was 34.9%. With `CCOC(=O)c1c(C)oc2c1c(C=NCCC(=O)O)c(O)c1ccccc12` the figure was 77.4% (active); with `CCOC(=O)c1c(C)c(C(=O)NCc2ccccc2OC)c(C)n1C`, 11.8%; with `COc1ccc(N(C)C(=S)Nc2ccc3nc(C)c(C)nc3c2)cc1`, 53.7% (active). As for `O=C(COC(=O)c1ccccc1NC(=O)C1CC1)c1ccc2c(c1)OCCO2`, the inhibition was 20.7%. As for `CCCn1nnnc1NC(=O)c1cc(Br)ccc1OC`, the figure is 0.2%; as for `CC(=O)c1ccc(Nc2cc(C)nc3ccccc23)cc1`, 95.7% (active); as for `CC(SCC(=O)Nc1ccc(S(=O)(=O)N2CCCCC2)cc1)C(=O)O` (stereo not given), 3.5%. For the compound `CN(C)c1ccc(C(=O)OCc2ccccc2)cc1`, the inhibition is 16%.

`COc1ccc(S(=O)(=O)N2CC(O)CC2C(=O)OCC(=O)Nc2ccc(Cl)cn2)cc1` (stereo not given): the inhibition is 13.3%. Turning to `COc1ccc(/C=N/Nc2cc(OC)ncn2)cc1`, the inhibition is 14.3%. With `Nc1cccc2cnccc12` the figure was 68.5% (active). With `Cc1ccc(S(=O)(=O)N2CCN(C(=O)/C=C/c3ccco3)CC2)cc1` the figure was 26%; with `CCOC(=O)c1c(C)oc2c1c(C(c1cccnc1)N1CCN(C)CC1)c(O)c1ccccc12` (stereo not given), 35.1%; with `OCC[n+]1ccc(/C=C/c2c[nH]c3ccccc23)cc1`, 2.7%. As for `COc1ccc(C(=O)Nc2nnc(Cc3cccs3)s2)cc1OC`, the figure is 7.8%; as for `O=C(NCc1ccccc1)C(c1cccs1)N(C(=O)c1csnn1)C1CC1` (stereo not given), 4.8%. For the compound `O=C(Oc1ccc(C(=S)N2CCOCC2)cc1)c1ccccc1`, the inhibition is 3.3%. As for `COc1ccccc1-n1c(-c2ccc(NS(C)(=O)=O)cc2)n[nH]c1=S`, the figure is -0.6%; as for `Cc1cc(OCC(O)CN)ccc1Cl` (stereo not given), -8.6%; as for `O=[N+]([O-])c1nn(-c2ccc3c(c2)OCCO3)n(O)c1=NC1CCCCCC1`, 12.3%. `Oc1cccc(NC(=S)Nc2cccnc2)c1`: the inhibition was 14.8%. As for `Cc1ccc(C(=O)c2c(NC(=O)c3ccccc3C)sc(C)c2C)cc1`, the figure is 12.9%; as for `Cc1sc(NC(=O)COc2ccccc2)c(C#N)c1-c1ccccc1`, 4.5%. As for `Cn1c(=O)n(C)c2cc([N+](=O)[O-])c(N3CCN(S(C)(=O)=O)CC3)cc21`, the figure is -6.6%; as for `CCOC(=O)c1c(C)oc2c1C(=O)c1ccccc1C2=O`, -48.2%.

In the case of `CCOC(=O)c1c2ccc(OCC(=O)N/N=C/c3ccccc3C(F)(F)F)cc2n2ccccc12`, the inhibition was 59.8% (active). As for `CC1=CC(=O)c2ccccc2C1=O`, the figure is -57.7%.

Regarding `CCCn1c(CNC(=O)c2ccccc2)nc2ccccc21`, the inhibition is 0.8%. As for `CC(C)c1ccc(NC(=O)C2CC(=O)N=C(N)S2)cc1` (stereo not given), the figure is 7.7%; as for `O=[N+]([O-])c1cc(Cl)c2cccnc2c1O`, 14.6%; as for `Cc1ccc(NC(=O)CSc2nnc(C)c(=O)n2N)c(C)c1`, 76.6% (active). As for `Cc1cc(OC(C)C(N)=O)nc(-c2ccccc2)n1` (stereo not given), the figure is -14.2%; as for `CC1(c2ccc([N+](=O)[O-])cc2)CC(C)(C)N(C(=O)c2ccccc2)c2ccccc21` (stereo not given), 15.2%.

`Cc1ccccc1C(=O)c1c[nH]c(C(=O)N2CCN(c3ccccc3F)CC2)c1`: the inhibition was 7.5%. For `Cc1ccc(N=C2NC(=O)c3cc([N+](=O)[O-])ccc32)cc1`, the inhibition is 14.1%.

For the compound `CCOc1ccc(NC(=O)CSc2nnc(-c3ccccn3)n2C)cc1`, the inhibition is 2.1%. In the case of `O=C(CC(=O)c1cc(Cl)ccc1O)c1ccccc1`, the inhibition is 59.9% (active). For `O=[N+]([O-])c1cc(S(=O)(=O)N2CCCC2)ccc1NCCc1ccccc1`, the inhibition was 4.4%. With `CC1=NN(c2ccc(S(=O)(=O)O)cc2C)C(=O)C1` the figure was -63.6%; with `CC1CCCC2(C1)NC(=S)N(c1ccccc1)N2` (stereo not given), -48.4%; with `Cc1c(N=C2C=CC(=O)c3ccccc32)c(=O)n(-c2ccccc2)n1C`, 55.2% (active). As for `Cc1ccccc1Cn1ccc(NC(=O)c2cnn3cccnc23)n1`, the inhibition was 10.4%. With `O=C(C1CCN(Cc2ccccc2)CC1)N1CCCC1` the figure was -5.2%. On to `CC(C)N(CC#CCC(O)(c1ccccc1)C1CCCC1)CCO` (stereo not given), for which the inhibition is 58.1% (active). With `CCOC(=O)C1CCN(Cc2c(O)ccc3ccccc23)CC1` the figure was 28.5%; with `Fc1ccc(C2c3cccn3CCN2C(=S)Nc2cccc(Br)c2)cc1` (stereo not given), 5.7%. Consider `O=C(Cn1nc(C(F)F)cc1C(F)F)N/N=C/c1ccc2c(c1)OCO2`, for which the inhibition is 92.9% (active).

For the compound `Oc1cccc(/C=N/NC(=S)Nc2cccnc2)c1O`, the inhibition is 55.6% (active). With `Cc1nn(CC(=O)NNC(=S)Nc2ccccc2)c(C)c1[N+](=O)[O-]` the figure was 0%. As for `Cc1ccc(C)c(NC(=S)Nc2cccc3cnccc23)c1`, the figure is 50.3% (active). With `CCS(=O)(=O)CCSc1nc2c(cc1C#N)CCCC2` the figure was 5.3%. Regarding `Brc1ccccc1-c1nnc2sc(-c3ccc4c(c3)OCCO4)nn12`, the inhibition was 22.5%.

Turning to `CC(C)(C)c1ccc(C(=O)CSc2n[nH]c(=O)[nH]c2=O)cc1`, the inhibition is -4.4%. With `CCOC(=O)c1cnc(/N=C/N(C)C)s1` the figure was 2.3%; with `CC(C)Nc1nc(NC(C)C)nc(N(C)C#N)n1`, 3.3%; with `O=C(Nc1ccc(N=Nc2ccccc2)cc1)c1cccc(Cl)c1`, 7.7%. As for `CC1=NC(C)(C)Cc2ccccc21`, the figure is 7.7%; as for `COc1nc(/C(N)=N/O)nc(N2CCCCC2)n1`, 66.9% (active). Take `CCC(O)c1c(-c2ccccc2)nn(C)c1Cl` (stereo not given): the inhibition was 1.3%.

In the case of `COc1ccc(C2NC(=O)NC3=C2CCc2ccccc23)cc1` (stereo not given), the inhibition was 70.7% (active).

With `O=C(OCc1cc2ccccc2[nH]c1=O)C1CCCCC1`, the inhibition is -2.3%. Take `COCCOC(=O)C1=C(C)NC2(O)c3ccccc3C(=O)C12O` (stereo not given): the inhibition is 70.5% (active).
